Rows were chosen to be rich in hits. Some 3% of all compounds tested hit in one or more screens of this group.
GALK inhibitor: galactokinase (human) inhibition | P51570 | Potency, µM (titrated, usually from 57.5 µM), for the others: at the highest dose activity change, negative = inhibition, most hits filed as inhibitors | 0.007% of 270,000 active | Purified GALK, Kinase-Glo residual ATP luminescence | AID 1868; also: % is scaled to controls: 0 for no effect and ±100 for the full control effect
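Kinase-Glo Plus luminescence measured ATP left after a 1 h room-temperature reaction. The reaction used 5 nM GALK, 100 uM galactose and 35 uM ATP at pH 8.0 (20 mM HEPES, 5 mM MgCl2, 60 mM NaCl, 1 mM DTT, 0.01% BSA).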
A549 viability: A549 cytotoxicity, counter-screen for Nrf2 inhibitors | A549 ARE-Fluc cells, CellTiter-Fluor viability, 18-24 h | Potency, µM (titrated, usually from 46 µM), for the others: top-dose activity change, negative = cytotoxicity, usual class: inhibitors | 0.16% of 390,000 active | AID 504648; also: % is scaled to controls: 0 for no effect and ±100 for the full control effect
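Cytotoxicity counterscreen: CellTiter-Fluor fluorescence was measured in A549 ARE_Fluc cells after 18-24 h of compound exposure in a concentration series. The subsequent BugLite luminescent read reports ARE-luciferase activity.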
Nrf2 activator: activates Nrf2 signaling. AREc32 ARE-luciferase reporter (MCF7-derived line), luminescence, 24 h. Potency, µM (doses to about 46.1 µM), without a hit: at the top dose activation, actives largely listed as activators. 0.31% of 410,000 active. AID 624171; also: % of control where 0% means no effect; nearly all actives have a fitted effect of over 65% in size
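For detection, Steady-Glo was added and plates sat 30 min at RT; before that, AREc32_Fluc cells grown overnight in OPTI-MEM/5% FBS had been treated with 23 nL compound for 24 hr at 37 deg C.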
Nrf2 block: blocks Nrf2 signaling | A549 ARE-Fluc reporter, luciferase luminescence, 18-24 h | Potency, µM (doses to about 46 µM), for inactives: at the top dose activity change, negative = inhibition, hits mostly inhibitors | 2.1% of 360,000 active; also: % is scaled to controls: 0 for no effect and ±100 for the full control effect; nearly all actives have a fitted effect of over 60% in size
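A549 ARE_Fluc cells, 5000/well, 5% FBS OPTI-MEM; compounds in dose-response, 18-24 h at 37 °C/5% CO2; CellTiter-Fluor viability read (Ex 405/Em 525), then BugLite luciferase luminescence = Nrf2 activity.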
TrxR1 substrate: rat thioredoxin reductase 1 substrate activity; purified TrxR1 substrate turnover, NADPH consumption readout; Potency, µM (titrated, usually from 114 µM), inactives show at the top dose activity change, negative = substrate turnover; 0.01% of 390,000 active; AID 588456; also: % is scaled to controls: 0 for no effect and ±100 for the full control effect; nearly all actives have a fitted effect of over 50% in size
Target sequence (O89049 whole entry, looked up): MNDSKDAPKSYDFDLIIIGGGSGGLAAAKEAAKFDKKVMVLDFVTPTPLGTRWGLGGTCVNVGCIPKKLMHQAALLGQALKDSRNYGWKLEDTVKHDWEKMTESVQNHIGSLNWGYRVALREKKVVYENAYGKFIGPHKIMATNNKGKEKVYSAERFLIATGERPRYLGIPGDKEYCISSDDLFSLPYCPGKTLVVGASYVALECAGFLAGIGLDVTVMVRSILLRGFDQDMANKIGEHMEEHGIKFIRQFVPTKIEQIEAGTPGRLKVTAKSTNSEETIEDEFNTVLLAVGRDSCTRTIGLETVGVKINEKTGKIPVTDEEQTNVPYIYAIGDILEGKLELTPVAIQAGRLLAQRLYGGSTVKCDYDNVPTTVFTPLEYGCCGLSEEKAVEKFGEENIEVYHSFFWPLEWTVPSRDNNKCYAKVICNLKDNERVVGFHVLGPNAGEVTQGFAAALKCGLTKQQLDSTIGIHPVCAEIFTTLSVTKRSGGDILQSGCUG
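Rat TrxR1, dispensed at 90 nM, was prereduced with 400 uM NADPH (final) for 5 min at ~22 deg C, then incubated with compound 15 min before 400 uM selenite. A first-read NADPH fluorescence drop versus no-compound background flagged substrates.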
TrxR1 inh: blocks rat thioredoxin reductase 1. O89049. recombinant rTrxR1, NADPH fluorescence consumption, selenite substrate. 1% of 390,000 active. Potency, µM (top dose mostly 114 µM), for the others: top-dose activity change, negative = inhibition, most hits filed as inhibitors; also: % is scaled to controls: 0 for no effect and ±100 for the full control effect; nearly all actives have a fitted effect of over 65% in size
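Rat TrxR1 (90 nM in the dispensed reagent) was pre-reduced with 400 uM NADPH for 5 min at room temperature, then incubated with compound for 15 min. After 400 uM selenite was added, NADPH fluorescence (Ex 340/Em 450 nm) was followed for 8 min.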
* marks the source's active call; other numbers are inactive results; ? = inconclusive; / = no result shown; [ ] = dose if it differs, or a comment. Calls follow the shape of the dose curve; as a rule, active = well fitted curve in the direction sought with a large enough effect; inconclusive = small, poorly fitted or top-dose-only effect, or another doubt; inactive = no such curve, though single readings can be large; an effect the other way counts as inactive or inconclusive. Potency is read from the fitted curve at half-maximal effect.

SMILES	GALK inhibitor	A549 viability	Nrf2 activator	Nrf2 block	TrxR1 substrate	TrxR1 inh
CCc1cccc(C)c1NC(=O)CSc1nnc(CCCOc2ccc(Cl)cc2Cl)n1C	/	-14.3%	3.6%	16.4µM*	-7.9%	5.6%
O=[S+]([O-])(c1ccc2c(c1)OCCO2)N1CCN([S+](=O)([O-])c2c(F)cc(F)cc2Br)CC1	/	-2.7%	/	13.3%	/	/
CC(=O)N1c2ccc(S(=O)(=O)N3CCC(C(=O)Nc4cccc(Cl)c4)CC3)cc2CC1C (stereo not given)	-1.1%	-11.9%	-0.8%	2.06µM*	9.1%	11.2%
COc1ccc(C(=O)NNC2=CC(=O)CC(C)(C)C2)cc1	2.2%	-1.3%	0.2%	9.8%	-15.1%	?
CCOc1ccccc1C1NC(=O)NC(C)=C1C(=O)OC1CCCCC1 (stereo not given)	-2.6%	-26.1%	0.2%	20.6µM*	-0.7%	-7.9%
O=C(Nc1nc(-c2ccccc2)cs1)C1CCCN(S(=O)(=O)c2ccccc2)C1 (stereo not given)	1.3%	0.0%[1.84 µM]	0.1%	20.6µM*	9.0%	32.5%
CCN(CC)c1nc2ccccc2nc1C(C#N)C(=O)NCCCOC (stereo not given)	0.2%	?	1.0%	?	15.5%[57.1 µM]	-3.5%
Cc1ccc(-n2nc3c(=O)n(C(C)C(=O)NCCCc4ccccc4)nc(C)c3c2C)cc1 (stereo not given)	8.5%	20.6µM*	0.0%	10.3µM*	-1.6%	7.3%
COc1cc(NC(=O)CCCSc2nc(-c3ccco3)cc(C(F)(F)F)n2)cc(OC)c1OC	-1.7%	-28.6%	5.3%	?	-11.2%	-4.5%
CCc1ccccc1NC(=O)Nc1ccc2snnc2c1	/	-0.8%	-0.5%	-26.0%	-3.0%	10.8%
COc1ccc(-n2nnnc2-c2ccccc2)cc1	1.8%	-17.1%	-0.2%	12.3%	8.5%	12.3%
Cc1ccc(C)c(NS(=O)(=O)c2ccc3c4c(cccc24)C(=O)N3)c1	/	-2.3%	-5.0%	18.4µM*	-12.4%	?
COc1cc(/C=C(\C#N)c2ccccn2)cc(OC)c1O	-2.0%	7.8%	12.6µM*	2.5%	-7.0%	5.7%
O=S(=O)(c1ccc(Cl)cc1)c1nnn2c1nc(NCc1ccc3c(c1)OCO3)c1sccc12	/	-4.3%	-0.7%	-15.5%	8.4%	15.9%
CNC(=S)N(CCc1c(C)[nH]c2ccc(OC)cc12)Cc1cc(OC)c(OC)c(OC)c1	/	0.3%	0.4%	-14.4%	8.5%	21.2%
COc1ccc(NC(=O)c2ccc(-c3ccc([N+](=O)[O-])cc3)o2)cc1	-1.6%	-3.2%	-0.2%	18.4%	0.3%	5.6%
Cc1ccc(Cl)c(NC(=O)COC(=O)c2ccccc2C(=O)c2ccc(Cl)c([N+](=O)[O-])c2)c1Cl	1.1%	?	0.2%	23.1µM*	-7.9%	-15.9%
O=C(C[n+]1cccc2ccccc21)c1ccc([N+](=O)[O-])cc1	2.8%	?	15.5%	?	-4.7%[57.1 µM]	-17.7%[57.1 µM]
CC(C)Oc1ccccc1C1CC(=O)Nc2cc3c(cc21)OCO3 (stereo not given)	-1.7%	?	-0.6%	7.31µM*	-1.5%	3.4%
COc1ccc(Cl)cc1N(C)C(=O)C(=O)Nc1ccc2nc3n(c(=O)c2c1)CCCCC3	/	6.9%	4.8%	-16.1%	1.0%	16.5%
COC(=O)CN(c1nc(C)c(Br)c(OC)n1)S(=O)(=O)c1ccccc1	-3.1%	1.0%	0.3%	-3.4%	-5.1%	22.2%[2.29 µM]
CCOC(=O)c1cn(-c2c(Cl)cccc2Cl)c2cc(Cl)c([N+](=O)[O-])cc2c1=O	/	7.9%	11.2µM*	4.8%	-3.7%	-2.3%
COc1cc(/C=C/C(=O)N2C(=O)c3cccc(N)c3C2=O)cc(OC)c1OC	-2.5%	11.5%	2.9%	2.4%	5.6%	-5.0%
C=CCNC(=S)N/N=C/c1ccc(C)cc1C	6.4%	-3.0%	14.1%	18.4µM*	-8.6%[57.1 µM]	-16.9%[57.1 µM]
CCn1cc(C(=O)NCCC(C)C)c(=O)c2cc(S(=O)(=O)N(C)C3CCCCC3)ccc21	/	0.2%	-0.3%	5.4%	-9.8%	7.4%
SMILES	GALK inhibitor	A549 viability	Nrf2 activator	Nrf2 block	TrxR1 substrate	TrxR1 inh
O=C(/C=C/c1ccccc1Cl)Nc1cccc(O)c1	-2.5%	-2.3%	9.5%	0.6%	-3.5%	10.6%
COc1ccc(CCNC(=O)c2ccc(-c3ccc([N+](=O)[O-])cc3)o2)cc1OC	-2.4%	-2.1%	0.6%	25.9µM*	-18.0%	?
O=C(COc1ccc(S(=O)(=O)NC2CCCC2)cc1)N1CCCCC1	6.8%	-5.8%	-1.0%	-30.7%	-2.2%	3.6%
COc1ccccc1C(=O)NCC(=O)N=Nc1c(O)n(C(C)C)c2ccccc12	6.6%	-15.2%	-0.4%	23.1µM*	-1.8%	11.3%
Nc1ncc(S(=O)(=O)NCc2ccccc2F)cn1	/	0.0%	-1.4%	/	0.0%[57.1 µM]	6.2%[57.1 µM]
CCCN(CCC)S(=O)(=O)c1ccc(C(=O)N2CCCc3ccccc32)cc1	1.6%	-22.4%	-0.4%	18.4µM*	-3.4%	1.4%
Cc1cc(C)c(S(=O)(=O)N/N=C/c2ccc([N+](=O)[O-])o2)c(C)c1	0.6%	0.0%	13.8%	-8.9%	-4.1%	12.6µM*
Cc1ccc(-c2nc3ccc(Cl)cn3c2Nc2ccc3c(c2)OCCO3)s1	/	6.8%	4.9%	3.5%	0.2%	3.5%
N#Cc1ccc(/C=C/C(=O)c2ccc3c(c2)OCO3)cc1	-1.5%	-4.9%	0.2%	6.0%	-1.5%[57.1 µM]	?
O=C(COC(=O)C1(c2ccccc2F)CCCC1)NCc1cccs1	8.4%	-11.2%	-0.1%	20.6µM*	-3.6%[57.1 µM]	1.0%[57.1 µM]
FC(F)(F)C1=Nc2cccc3cccc(c23)N1	/	?	-0.2%	-7.4%	-4.4%	39.8µM*
C/C=C/C=C\C(=O)Nc1cccc(C2=NOC3(C2)C[C@H](C(N)=O)N(C(=O)CC#N)C3)c1 (stereo not given in full)	-0.7%	-2.0%	-0.5%	7.1%	1.2%	22.4µM*
CC1=NN(c2nc3ccccc3[nH]2)C(=O)C1Cc1ccccc1 (stereo not given)	-2.0%	-27.2%	7.1%	23.1µM*	4.1%	-0.8%[11.4 µM]
CCOc1ccccc1C1CC(=O)Nc2cc3c(cc21)OCCO3 (stereo not given)	-0.5%	?	0.1%	?	1.5%	22.3%
Cc1cc(C)cc(-n2ccn(CC(=O)Nc3cc(C)ccc3C)c(=O)c2=O)c1	/	2.2%	0.6%	7.6%	4.2%[11.4 µM]	21.9%
CC(C)c1ccc(C2=NC(c3ccncc3)=Nc3ccc(F)cc3N2)cc1	/	7.0%	5.0%	-9.2%	-7.4%	10.8%
O=C(CSc1ccc(-c2ccco2)nn1)Nc1ccc(F)cc1	4.0%	-17.6%	16.6%	?	8.1%	31.6µM*
CCc1nn(CC(=O)NCCc2ccc(OC)cc2OC)c(=O)c2cc3sccc3n12	/	11.3%	2.4%	3.1%	-2.3%	-0.3%

Bioassay records from PubChem.
